Test results: PubChem BioAssay (NCATS)
Calls of active or inactive are those of the source. Calls follow the shape of the full dose curve.

Legend:
Test in all cases: Confirmatory Screen for Target Class Profiling of Small Molecule Inhibitors of Methyltransferases (AID 1745852); as to activity change, negative = inhibition: % is scaled to controls: 0 for no effect and ±100 for the full control effect
[1] = biological target: Catechol O-methyltransferase (Homo sapiens) (UniProt P21964); conditions: MTase-Glo luminescence, SAH detection, recombinant enzyme; measured here: COMT max response; stronger effect = lower value
[2] = biological target: Guanidinoacetate N-methyltransferase (Homo sapiens) (UniProt Q14353); conditions: MTase-Glo luminescence, SAH detection, recombinant enzyme; activity change, negative = inhibition: at 57.3 µM (top of the series) unless noted; series mostly up to 57.3 µM
[3] = biological target: Nicotinamide N-methyltransferase (Homo sapiens) (UniProt P40261); conditions: MTase-Glo luminescence, SAH detection, recombinant enzyme; measured here: NNMT max response; stronger effect = lower value
[4] = biological target: Phenylethanolamine N-methyltransferase (Homo sapiens) (UniProt P11086); conditions: MTase-Glo luminescence, SAH detection, recombinant enzyme; measured here: PNMT max response; stronger effect = lower value
Potency is read from the fitted curve at half-maximal effect.

Chain of Catechol O-methyltransferase (Homo sapiens) (P21964 whole entry, looked up): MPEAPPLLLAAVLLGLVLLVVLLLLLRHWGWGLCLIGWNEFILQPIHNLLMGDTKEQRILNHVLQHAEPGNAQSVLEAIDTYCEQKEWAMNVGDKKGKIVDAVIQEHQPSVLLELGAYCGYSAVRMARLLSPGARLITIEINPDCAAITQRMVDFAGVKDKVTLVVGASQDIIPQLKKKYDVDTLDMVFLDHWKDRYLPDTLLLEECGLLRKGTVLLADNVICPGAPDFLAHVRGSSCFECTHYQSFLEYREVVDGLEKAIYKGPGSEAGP
Chain of Nicotinamide N-methyltransferase (Homo sapiens) (P40261 whole entry, looked up): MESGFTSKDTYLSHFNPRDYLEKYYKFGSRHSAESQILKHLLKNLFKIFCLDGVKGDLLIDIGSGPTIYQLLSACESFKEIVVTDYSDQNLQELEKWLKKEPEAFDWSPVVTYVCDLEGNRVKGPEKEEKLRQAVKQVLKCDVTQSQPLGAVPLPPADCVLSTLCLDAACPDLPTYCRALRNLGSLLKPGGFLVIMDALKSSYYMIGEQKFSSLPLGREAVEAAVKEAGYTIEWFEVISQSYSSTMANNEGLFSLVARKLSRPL
Chain of Phenylethanolamine N-methyltransferase (Homo sapiens) (P11086 whole entry, looked up): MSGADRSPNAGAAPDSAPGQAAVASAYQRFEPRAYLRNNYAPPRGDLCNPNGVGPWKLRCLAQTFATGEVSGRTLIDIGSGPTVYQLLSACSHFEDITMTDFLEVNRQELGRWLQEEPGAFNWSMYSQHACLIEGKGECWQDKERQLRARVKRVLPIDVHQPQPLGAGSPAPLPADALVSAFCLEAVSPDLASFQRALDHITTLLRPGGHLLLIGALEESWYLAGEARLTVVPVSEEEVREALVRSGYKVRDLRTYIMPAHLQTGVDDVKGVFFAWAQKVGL

SMILES	activity [1]	activity change, negative = inhibition [2]	activity [3]	activity [4]	Potency [2]
COc1ccc(CCN2C(=O)c3cc4occc4n3CC2(C)C(=O)NC2CCCCC2)cc1OC (stereo not given)	2.48%	0%	-47.9%	1.36%	
CCN(CC)CCCNC(=O)CCc1nnc2n(CCc3ccccc3)c(=O)c3ccccc3n12	-3.69%	-1.16%	-11.7%	2.52%	
CCN(CC)CCNC(=O)CCCc1nnc2n3nc(-c4ccccc4)nc3c3ccccc3n12	-2.75%	0.717%	-0.56%	-1.77%	
Cc1cnc(CCNC(=O)c2cccs2)n1C1CCC1	0.518%	3.29%	8.96%	6.31%	
O=C(NCc1cccc(Cl)c1)c1sc(=S)n2c1[nH]c(=O)c1cc3c(cc12)OCO3	-21.3%		-63.2%	-39.9%	27.1 µM (active)
CC(C)CCNC(=O)c1ccc2c(=O)[nH]c3c(C(=O)NC4CCCC4)sc(=S)n3c2c1	-37.7%		-45.4%	-38.7%	27.1 µM (active)
O=C(Nc1ccc(F)c(Cl)c1)N1CCn2cccc2C1Cc1ccccc1 (stereo not given)	-2.26%	1.87%	-5.36%	-6.59%	
CCc1cccc(NC(=O)Cn2c(=O)oc3cc(S(=O)(=O)N4CCCCC4)ccc32)c1	1.79%	0%	-2.82%	-33.8%	
O=C(Nc1ccc2c(N3CCCCC3)ncnc2c1)c1ccccc1C(F)(F)F	-15.7%	-6.31%	-10.2%	-19.5%	
CC(C)OCCCn1c(=O)c2ccccc2n2c(CCC(=O)N3CCN(c4cccc(Cl)c4)CC3)nnc12	0.543%	0%	-39.1%	-4.41%	
Cc1ccc(NS(=O)(=O)c2ccc3c(c2)[C@H]2C=CC[C@H]2[C@@H](c2cccc(Cl)c2)N3)c(C)c1	-11.2%	-14.3%	-16.4%	-18.5%	
COc1ccc(-c2cc(C(=O)NCc3cccnc3)c3c(c2)N(C)CCO3)cc1OC	3.17%	8.84% [at 85.7 µM]	-0.0858%	-0.493%	
CN(C)CCNC(=O)c1ccnc(-c2nnc3ccc(N(C)c4ccccc4)nn23)c1	-5.96%	-11.8% [at 85.7 µM]	-14.4%	-6.46%	
Cc1cccc(N2CCN(C(=O)CCc3nnc4n(CCC(C)C)c(=O)c5ccccc5n34)CC2)c1C	-0.369%	0%	-48.8%	-4.73%	
Cn1cnc(CN2CCNc3cc(Nc4ccccc4)ncc3C2)c1	7.14%	2.31% [at 85.7 µM]	4.88%	-5.41%	
Cc1ccccc1-c1[nH]nc2ncc(-c3c(C)noc3C)nc12	-14.4%	-10.5% [at 85.7 µM]	-31.8%	-28.1%	
COC(=O)c1nc(NC(=O)Cn2nc3c(cc2=O)CCCC3)sc1C(C)C	-1.05%	0.9%	-8.15%	2.23%	
COc1ccc(S(=O)(=O)NC[C@H]2Cn3c(-c4ccc(Cl)cc4)cnc3CO2)cc1	-8.66%	-2.1% [at 85.7 µM]	-23.7%	-17.1%	
Cn1c(=O)n(C)c2cc(S(=O)(=O)N3CCN(C4CCCCC4)CC3)c(Cl)cc21	-1.77%	2.61%	-10.5%	-13.7%	
CCN1CCN(c2nc3c(S(=O)(=O)c4ccc(Br)cc4)nnn3c3ccccc23)CC1	1.75%	2.08%	-1.61%	-3.25%	
COc1cccc(Nc2cc3c(cn2)CN(Cc2cccnc2)CCN3)c1	1.92%	2.65% [at 85.7 µM]	-7.33%	-8.41%	
COc1cccc(N2C(=O)NC(=NC3CCCCC3)C23CCCN(CC2CCCCC2)C3)c1 (stereo not given)	-0.686%	10.7%	-50.3%	1.19%	
O=C(NCc1cccc(F)c1)c1nc2c(o1)CCN(CC1CCCC1)CC2	5.53%	18.3% [at 85.7 µM]	5.46%	-10.1%	
Cc1noc(C)c1[S+](=O)([O-])N1CCn2c(nn(-c3ccc(C(F)(F)F)cc3)c2=O)C1	-1.02%	-1.81%	-3.73%	-10.3%	
COc1ccccc1-c1[nH]nc2ncc(C(=O)NCC3CC3)nc12	-33.3%	-13.8% [at 85.7 µM]	-16.5%	-40.5%	
CC(C)Cn1c(=O)c2ccccc2n2c(CCC(=O)N3CCN(c4ccc(F)cc4)CC3)nnc12	-4.42%	2.04%	-55.7%	-6.74%	
CCNc1nccc(N2CCC(CC(=O)NCC(C)C)CC2)n1	-2.4%	-5.08%	-6.4%	-1.27%	
O=c1c2ccccc2n2c(-c3cc(Cl)ccc3O)nnc2n1Cc1ccc(F)cc1	-12.1%		-13.1%	-27.8%	27.1 µM (active)
Cc1nc2cccnc2n1CC1CCCN(S(=O)(=O)c2ccc3c(c2)OCCO3)C1 (stereo not given)	2.68%	-0.116%	-4.66%	-0.0682%	
COc1ccc(-c2nnn3c2nc(NCCc2ccc(OC)c(OC)c2)c2ccccc23)cc1	-10.5%	-2.81%	-12.4%	-9.28%	
